The values that follow come from PubChem BioAssay (NCI).

“And” between values parts separate entries of the source, which are not always exact repeats. Equal values may be shown once. The panel holds about 83,000 compounds, 20% with a hit somewhere; the sample as a whole holds those more often.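 Testing used 96-well plates and a 48-hour single-concentration exposure. Example: -40 means 40% of the starting cells died.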 The source made the active and inactive calls. The calls were made as follows: active = growth percent below 10; inactive = the rest.

Test systems include SR leukemia; OVCAR-8 ovarian; OVCAR-5 ovarian; OVCAR-4 ovarian; SK-OV-3 ovarian; IGROV1 ovarian; OVCAR-3 ovarian; HS 578T breast; NCI/ADR-RES ovarian; T-47D breast; BT-549 breast; SW-620 colon; MCF7 breast; HCT-116 colon; HCC-2998 colon; KM12 colon.
Assay in all cases: NCI-60 one-dose screen, 48 h (100 = growth as untreated, 0 = no growth, -100 = all killed)
For the next experiment, the system named is RPMI-8226 leukemia. Conditions: 10 µM unless noted.
The subject of another experiment is MDA-MB-435 melanoma. The following applies: 10 µM unless noted.

In the case of `O=C1OC(Oc2ccc(Br)cc2)(c2ccccc2)c2ccccc21` (configuration not stated), the growth is 75.4% (inactive) in the experiment with SR leukemia (10 µM unless noted); 85.8% (inactive) with RPMI-8226 leukemia; 93.9% (inactive) and 93% (inactive) in the experiment with OVCAR-8 ovarian (10 µM unless noted); 97.3% (inactive) and 110% (inactive) in the experiment with OVCAR-5 ovarian (10 µM unless noted); 92.1% (inactive) in the experiment on OVCAR-4 ovarian (10 µM unless noted); 96.1% (inactive) and 110% (inactive) in the experiment on SK-OV-3 ovarian (10 µM unless noted). For the same compound, the growth with IGROV1 ovarian (10 µM unless noted) is 79.7% (inactive) and 81.3% (inactive); with OVCAR-3 ovarian (10 µM unless noted) it was 87.4% (inactive) and 68.8% (inactive); in the experiment on HS 578T breast (10 µM unless noted), 97.6% (inactive) and 84.7% (inactive); in the experiment with NCI/ADR-RES ovarian (10 µM unless noted), 90.8% (inactive) and 76.8% (inactive); in the experiment with T-47D breast (10 µM unless noted) it was 73.6% (inactive) and 76.6% (inactive); in the experiment on BT-549 breast (10 µM unless noted), 88.4% (inactive) and 120% (inactive). The growth in the experiment on MDA-MB-435 melanoma was 102% (inactive) and 79.5% (inactive); with SW-620 colon (10 µM unless noted), 78.6% (inactive) and 66.5% (inactive); in the experiment on MCF7 breast (10 µM unless noted), 89% (inactive) and 101% (inactive); in the experiment with HCT-116 colon (10 µM unless noted) it was 65.6% (inactive) and 54.6% (inactive); with HCC-2998 colon (10 µM unless noted), 102% (inactive) and 87.3% (inactive); in the experiment on KM12 colon (10 µM unless noted), 87.7% (inactive) and 76.3% (inactive).
Consider `CCN(CC)CCOc1ccc(/C=N/Nc2nc3c([nH]2)c(=O)n(C)c(=O)n3C)cc1`, for which the growth in the experiment on SR leukemia (10 µM unless noted) was 102% (inactive) and 96.8% (inactive); in the experiment on RPMI-8226 leukemia it was 90.7% (inactive) and 108% (inactive); in the experiment on OVCAR-8 ovarian (10 µM unless noted), 107% (inactive) and 104% (inactive); with OVCAR-5 ovarian (10 µM unless noted), 117% (inactive) and 89.7% (inactive); in the experiment on OVCAR-4 ovarian (10 µM unless noted) it was 107% (inactive) and 105% (inactive); in the experiment on SK-OV-3 ovarian (10 µM unless noted), 106% (inactive) and 107% (inactive). Besides, the growth is 110% (inactive) and 91.2% (inactive) in the experiment with IGROV1 ovarian (10 µM unless noted); 114% (inactive) and 94.8% (inactive) in the experiment with OVCAR-3 ovarian (10 µM unless noted); 106% (inactive) and 105% (inactive) in the experiment with HS 578T breast (10 µM unless noted); 118% (inactive) and 106% (inactive) in the experiment on NCI/ADR-RES ovarian (10 µM unless noted); 89.7% (inactive) and 96.3% (inactive) in the experiment on T-47D breast (10 µM unless noted); 105% (inactive) and 96.1% (inactive) with BT-549 breast (10 µM unless noted). For the same compound, the growth is 104% (inactive) and 105% (inactive) with MDA-MB-435 melanoma; 108% (inactive) and 104% (inactive) with SW-620 colon (10 µM unless noted); 81.5% (inactive) and 74.6% (inactive) in the experiment with MCF7 breast (10 µM unless noted); 98.3% (inactive) and 103% (inactive) in the experiment on HCT-116 colon (10 µM unless noted); 102% (inactive) and 111% (inactive) with HCC-2998 colon (10 µM unless noted); 109% (inactive) and 106% (inactive) with KM12 colon (10 µM unless noted).
For the compound `CCCCCn1sc(=O)n(Cc2ccc(CNC(=O)C(C)c3ccc(CC(C)C)cc3)cc2)c1=O` (configuration not stated), the growth in the experiment on SR leukemia (10 µM unless noted) was 104% (inactive) and 1.27% (active); in the experiment on RPMI-8226 leukemia, 99.7% (inactive) and -24.6% (active); in the experiment with OVCAR-8 ovarian (10 µM unless noted), 92.5% (inactive) and -15% (active); with OVCAR-5 ovarian (10 µM unless noted), 103% (inactive) and -53.7% (active); in the experiment with OVCAR-4 ovarian (10 µM unless noted) it was 90% (inactive) and -47.6% (active); in the experiment on SK-OV-3 ovarian (10 µM unless noted), 97.1% (inactive) and 70.2% (inactive). The growth in the experiment with IGROV1 ovarian (10 µM unless noted) was 106% (inactive) and -83.2% (active); in the experiment with OVCAR-3 ovarian (10 µM unless noted) it was 102% (inactive) and -75.4% (active); in the experiment with HS 578T breast (10 µM unless noted), 98.4% (inactive) and -7.35% (active); in the experiment with NCI/ADR-RES ovarian (10 µM unless noted), 99.8% (inactive) and -17.6% (active); in the experiment with T-47D breast (10 µM unless noted) it was 86.4% (inactive) and -44.8% (active); with BT-549 breast (10 µM unless noted), 99.1% (inactive) and -82.4% (active). For the same compound, the growth in the experiment with MDA-MB-435 melanoma is 98.1% (inactive) and -61.5% (active); in the experiment on SW-620 colon (10 µM unless noted) it was 87.6% (inactive) and -73.1% (active); with MCF7 breast (10 µM unless noted), 93.2% (inactive) and -43.1% (active); with HCT-116 colon (10 µM unless noted) it was 103% (inactive) and -82.6% (active); in the experiment with HCC-2998 colon (10 µM unless noted), 105% (inactive) and -64.3% (active); in the experiment with KM12 colon (10 µM unless noted), 88.7% (inactive) and -14.3% (active).
`CC(C)(C)c1cc(NC(=O)Cc2ccc(-c3cnc4cc(-c5cnn(CCN6CCOCC6)c5)ccc4n3)cc2)no1`: the growth in the experiment on SR leukemia (10 µM) was 9.16% (active); in the experiment with SR leukemia (30 µM) it was 8.04% (active); in the experiment on RPMI-8226 leukemia, 22.5% (inactive); with OVCAR-8 ovarian (10 µM) it was 18.6% (inactive); with OVCAR-8 ovarian (30 µM), 26.1% (inactive); with OVCAR-5 ovarian (10 µM), 24.2% (inactive). The growth in the experiment with OVCAR-5 ovarian (30 µM) was 20.1% (inactive); with OVCAR-4 ovarian (10 µM), 10.1% (inactive); in the experiment with OVCAR-4 ovarian (30 µM), 22.9% (inactive); in the experiment with SK-OV-3 ovarian (10 µM), -14.1% (active); in the experiment on SK-OV-3 ovarian (30 µM), 9.27% (active); with IGROV1 ovarian (10 µM), -7.95% (active). The growth in the experiment on IGROV1 ovarian (30 µM) was -9.55% (active); in the experiment with OVCAR-3 ovarian (10 µM), 28.4% (inactive); in the experiment with OVCAR-3 ovarian (30 µM), 22% (inactive); in the experiment with HS 578T breast (10 µM), -5.25% (active); in the experiment with HS 578T breast (30 µM), 3.43% (active); in the experiment on NCI/ADR-RES ovarian (10 µM), 12.8% (inactive). Besides, the growth was 16.9% (inactive) with NCI/ADR-RES ovarian (30 µM); 15.6% (inactive) with T-47D breast (10 µM); 25.5% (inactive) in the experiment on T-47D breast (30 µM); 22% (inactive) with BT-549 breast (10 µM); 32.9% (inactive) with BT-549 breast (30 µM); 15.5% (inactive) in the experiment on SW-620 colon (10 µM). In addition, the growth in the experiment with SW-620 colon (30 µM) is 18.8% (inactive); in the experiment with MCF7 breast (10 µM) it was 35.4% (inactive); with MCF7 breast (30 µM), 33.8% (inactive); with HCT-116 colon (10 µM), 14.9% (inactive); in the experiment with HCT-116 colon (30 µM) it was 24.3% (inactive); in the experiment with HCC-2998 colon (10 µM), 40.3% (inactive). The growth with HCC-2998 colon (30 µM) is 39.4% (inactive); in the experiment on KM12 colon (10 µM), 8.46% (active); in the experiment on KM12 colon (30 µM) it was 9.72% (active).
